According to PubChem BioAssay AID1159580 (chemical genetic matrix, 2015):
Hit rate of the full screen: of about 5,500 compounds, about 2,000 (36%) were called active. Roughly 18% stayed inconclusive and do not appear here. No stated cut-off is given here; in the data, active means normalized growth mostly below about 0.91 (no sharp cut-off); inconclusive means no clear call, values can overlap the other calls; inactive means mostly above about 0.92. Some of the results follow.

Assay: chemical genetic growth profiling, strain panel (AID 1159580);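 further: tested at 20 µM; growth read once vehicle control cultures reached saturation at 30 °C; 1 = growth at the plate median or of vehicle wells; lower values mean less growth of the strain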
Details: S. cerevisiae deletion strains, growth OD

Measured: normalized growth

O=C(/C=C/c1ccc(O)c(O)c1)OC(Cc1ccc(O)c(O)c1)C(=O)O (stereo not given)
inactive: locus YAL021C, strain ccr4, active compounds read low 1.07 | locus YAL026C, strain drs2, active compounds read low 1.03 | locus YAL030W, strain snc1, active compounds read low 1.01 | locus YBL061C, strain skt5, active compounds read low 1.05 | locus YBR009C, strain hhf1, active compounds read low 1.01 | locus YBR023C, strain chs3, active compounds read low 1.04 | locus YBR171W, strain sec66, active compounds read low 1.01 | locus YBR231C, strain swc5, active compounds read low 0.994 | locus YBR279W, strain paf1, active compounds read low 1.02 | locus YCL011C, strain gbp2, active compounds read low 1.02 | locus YCL016C, strain dcc1, active compounds read low 1.05 | locus YCL061C, strain MRC1, active compounds read low 1.03 | locus YCL069W, strain vba3, active compounds read low 1.02 | locus YCR088W, strain abp1, active compounds read low 1.02 | locus YDL005C, strain med2, active compounds read low 1.01 | locus YDL040C, strain nat1, active compounds read low 1.02 | locus YDR001C, strain nth1, active compounds read low 1.02 | locus YDR069C, strain doa4, active compounds read low 1.03 | locus YDR137W, strain rgp1, active compounds read low 1.09 | locus YDR159W, strain sac3, active compounds read low 0.922 | locus YDR195W, strain ref2 1.07 | locus YDR297W, strain sur2, active compounds read low 1.02 | locus YDR334W, strain swr1, active compounds read low 1.04 | locus YDR335W, strain msn5, active compounds read low 1.03 | locus YDR392W, strain spt3, active compounds read low 0.885 | locus YEL003W, strain gim4, active compounds read low 0.999 | locus YEL037C, strain rad23, active compounds read low 1.02 | locus YEL061C, strain CIN8 (second series), active compounds read low 1.02 | locus YER015W, strain faa2, active compounds read low 1.01 | locus YER016W, strain bim1, active compounds read low 1.04 | locus YER111C, strain swi4, active compounds read low 1.01 | locus YER155C, strain BEM2 (second series), active compounds read low 0.997 | locus YFR010W, strain ubp6, active compounds read low 0.997 | locus YGL167C, strain pmr1, active compounds read low 1.01 | locus YGL173C, strain kem1, active compounds read low 0.995 | locus YGL227W, strain vid30, active compounds read low 1.02 | locus YGL240W, strain doc1, active compounds read low 1.04 | locus YGL253W, strain hxk2, active compounds read low 1.05 | locus YHR013C, strain ard1, active compounds read low 0.999 | locus YHR027C, strain rpn1, active compounds read low 1 | locus YHR030C, strain SLT2, active compounds read low 0.982 | locus YHR079C, strain IRE1, active compounds read low 0.989 | locus YHR142W, strain chs7, active compounds read low 1.04 | locus YJL092W, strain hpr5, active compounds read low 1.02 | locus YJL095W, strain BCK1 (second series), active compounds read low 1.03 | locus YJL095W, strain BCK1, active compounds read low 0.999 | locus YJL115W, strain asf1, active compounds read low 1.02 | locus YJL129C, strain trk1, active compounds read low 1.03 | locus YJL154C, strain vps35, active compounds read low 1.02 | locus YJL164C, strain tpk1, active compounds read low 0.99 | locus YJL166W, strain qcr8, active compounds read low 1.03 | locus YJL187C, strain SWE1, active compounds read low 1.03 | locus YJR066W, strain TOR1, active compounds read low 0.912 | locus YKL160W, strain elf1, active compounds read low 1.04 | locus YKR026C, strain gcn3, active compounds read low 1.03 | locus YKR091W, strain srl3, active compounds read low 1.01 | locus YLL001W, strain dnm1, active compounds read low 1 | locus YLL026W, active compounds read low 1.02 | locus YLL041C, strain sdh2, active compounds read low 1.02 | locus YLR027C, strain aat2, active compounds read low 1.04 | locus YLR113W, strain HOG1, active compounds read low 0.979 | locus YLR221C, strain rsa3, active compounds read low 0.989 | locus YLR258W, strain gsy2, active compounds read low 1.01 | locus YLR262C, strain YPT6 (second series), active compounds read low 1.05 | locus YLR320W, strain mms22, active compounds read low 1 | locus YLR342W, strain FKS1, active compounds read low 1.02 | locus YLR357W, strain rsc2, active compounds read low 1.04 | locus YLR370C, strain arc18, active compounds read low 1.03 | locus YLR384C, strain iki3, active compounds read low 1 | locus YML120C, strain ndi1, active compounds read low 0.994 | locus YMR058W, strain fet3, active compounds read low 0.932 | locus YMR125W, strain sto1, active compounds read low 1.02 | locus YMR129W, active compounds read low 1.02 | locus YMR205C, strain PFK2, active compounds read low 1.08 | locus YMR231W, strain pep5, active compounds read low 1.01 | locus YNL071W, strain lat1, active compounds read low 1.01 | locus YNL183C, strain NPR1, active compounds read low 0.905 | locus YNL209W, strain ssb2, active compounds read low 1 | locus YNL248C, strain rpa49, active compounds read low 1.03 | locus YNL322C, strain KRE1 (second series), active compounds read low 1.03 | locus YNR049C, strain mso1, active compounds read low 1.02 | locus YOR001W, strain rrp6, active compounds read low 0.965 | locus YOR070C, strain gyp1, active compounds read low 1.01 | locus YOR080W, strain dia2, active compounds read low 1.02 | locus YOR083W, strain WHI5, active compounds read low 0.988 | locus YOR106W, strain vam3, active compounds read low 1.05 | locus YOR231W, strain MKK1, active compounds read low 1 | locus YOR265W, strain rbl2, active compounds read low 1.01 | locus YOR270C, strain vph1, active compounds read low 1.07 | locus YOR290C, strain snf2, active compounds read low 1.04 | locus YPL051W, strain arl3, active compounds read low 1.04 | locus YPL078C, strain atp4, active compounds read low 1.06 | locus YPL106C, strain sse1, active compounds read low 1.06 | locus YPL240C, strain hsp82, active compounds read low 1.02 | locus YPL256C, strain CLN2, active compounds read low 1
